This is part of a sample that, as a whole, favours compounds with a hit. Of some 83,000 tested, about 20% had one in any assay.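 The endpoint reported here, percent growth, reads 100 for growth as untreated, 0 for no net growth and -100 for all cells dead.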 The source made the active and inactive calls. Rule for the calls: active = growth percent below 10; inactive = the rest.
Experiments:
Assay in all cases: NCI-60 one-dose screen, 48 h (100 = growth as untreated, 0 = no growth, -100 = all killed)
Details in all cases: 10 µM unless noted
[1] = tested on: DU-145 prostate
[2] = tested on: K-562 leukemia
[3] = tested on: MALME-3M melanoma
[4] = tested on: MDA-MB-231 breast
[5] = tested on: RXF 393 renal
[6] = tested on: SF-268 CNS
[7] = tested on: SF-295 CNS
[8] = tested on: SF-539 CNS
[9] = tested on: UACC-257 melanoma
[10] = tested on: M14 melanoma

Measured: growth

CNC(=O)c1cc(-c2ccc(NC(=S)Nc3cc(C(F)(F)F)cc(C(F)(F)F)c3)cc2)nc2cccnc12
inactive: [1] 84.9% | [2] 94.9% | [3] 99.2% | [4] 88.7% | [5] 41.1% | [6] 88.2% | [7] 89.9% | [8] 92.1% | [9] 102% | [10] 98.5%

N#Cc1c(Nc2ccccc2)nn2c(-c3ccc([N+](=O)[O-])cc3)ccnc12
inactive: [1] 109% | [2] 112% | [3] 104% | [4] 102% | [5] 90.3% | [6] 100% | [7] 104% | [8] 100% | [9] 95.3% | [10] 106%

NC/C(=C/F)COc1ccc2nc(NCc3cccnc3)oc2c1
inactive: [1] 95% | [2] 109% | [3] 108% | [4] 96% | [5] 66.9% | [6] 93.2% | [7] 99.9% | [8] 91.9% | [9] 95.9% | [10] 103%

O=C(Nc1nc2ccc([N+](=O)[O-])cc2s1)Nc1ccccc1Br
inactive: [1] 46.5% | [2] 20.7% | [3] 14.6% | [4] 72.7% | [5] 62.2% | [6] 38.3% | [7] 38.1% | [8] 39.9% | [9] 30.4% | [10] 54.5%

CCCn1cnc2c(c1=N)C(c1ccc(Cl)cc1)c1sc3c(C)cccc3c1O2 (stereo not given)
inactive: [1] 19.7% | [3] 59.5% | [4] 28.6% | [6] 41.1% | [9] 86.5%
active: [2] 7.73% | [5] -4.19% | [7] -6.66% | [8] -21.1% | [10] 8.06%

CN1CCN(Cc2ccc(NC(=O)c3cncc(C#Cc4cnc5ccc(N6CCN(C)CC6)nn45)c3)cc2C(F)(F)F)CC1
active: [1] -94.2% | [2] -59% | [4] -66.7% | [5] -89.9% | [6] -50.7% | [7] -78.4% | [8] -98% | [10] -45.8%
inactive: [3] 68.3% | [9] 101%

COc1cc(-c2nn(C(C)(C)C)cc2-c2ccnc(NCCCNS(=O)(=O)c3ccc(Cl)cc3)n2)ccc1Cl
active: [5] 4.9%
inactive: [1] 60.5% | [2] 33.5% | [3] 87.9% | [4] 55.5% | [6] 44.1% | [7] 59.6% | [8] 84.4% | [9] 82.1% | [10] 76.8%

Nc1nc(-c2cccc([N+](=O)[O-])c2)c(N=Nc2ccc(Br)cc2)s1
inactive: [2] 16.6% | [6] 26.2%
active: [1] -41.2% | [3] -62% | [4] -46.6% | [5] -92.3% | [7] -65.4% | [8] -98% | [9] 0.3% | [10] -75.4%

O=C(CSc1nc2ccccc2c(=O)n1-c1ccccc1)Nc1cccc(C(=O)/C=C/c2ccccc2Cl)c1
inactive: [1] 105% | [2] 94.8% | [3] 113% | [4] 99.7% | [5] 96.7% | [6] 101% | [7] 102% | [8] 102% | [9] 112% | [10] 103%

COC(=O)c1[nH]nc2c1C1(C(=O)c3cccc4cccc1c34)C(C#N)=C(N)O2 (stereo not given)
inactive: [1] 104% | [2] 91.2% | [3] 103% | [4] 91.4% | [5] 93.5% | [6] 84.1% | [7] 104% | [8] 101% | [9] 103% | [10] 108%

CCNC(=O)N1CCc2cc(OC)c(OCCc3ccc(OC)cc3)cc2C1c1ccc([N+](=O)[O-])cc1C (stereo not given)
inactive: [1] 20.7% | [2] 13.7% | [3] 63.8% | [4] 17.7% | [6] 32% | [7] 10.8% | [9] 46.6% | [10] 23.4%
active: [5] -9.58% | [8] 9.83%

O=c1[nH]c2ccccc2cc1CSc1ccccc1Nc1nccc(-c2ccc(Cl)cc2)n1
inactive: [1] 102% | [2] 94.7% | [3] 86.1% | [4] 84.5% | [5] 93.5% | [6] 94.6% | [7] 95.5% | [8] 82.7% | [9] 104% | [10] 108%

Cc1cccc2c3c(sc12)C(c1ccc(F)cc1)C(C#N)=C(/N=C/c1ccc(Cl)cc1)O3 (stereo not given)
active: [2] 7.18% | [5] 2.24% | [7] 3.61% | [8] -13.1% | [10] -3.44%
inactive: [1] 20.8% | [3] 63.5% | [4] 25.6% | [6] 41.5% | [9] 56.4%

CC1(C)CC[C@]2(C(=O)O)CC[C@]3(C)C(=CC[C@@H]4[C@@]5(C)CC/C(=N\OCCC#N)C(C)(C)[C@@H]5CC[C@]43C)[C@@H]2C1
inactive: [1] 91.8% | [2] 109% | [3] 117% | [4] 93% | [5] 66.6% | [6] 84.6% | [7] 102% | [8] 99.2% | [9] 108% | [10] 98.2%

COc1ccc(Cn2cc3c(c2-c2cc(OC)c(OC)c(OC)c2)CCc2c(CN4CCOCC4)noc2-3)cc1
active: [8] 3.49%
inactive: [1] 20% | [2] 12.6% | [3] 43.3% | [4] 31.8% | [6] 47.7% | [7] 13.3% | [9] 73.4%

NS(=O)(=O)c1ccc(Nc2cc(-c3ccccc3)nc(SCC(=O)c3ccccc3)n2)cc1
inactive: [1] 103% | [2] 98.1% | [3] 93% | [4] 92.9% | [5] 94.9% | [6] 97.1% | [7] 99.6% | [8] 101% | [9] 99% | [10] 98.4%

Cn1ccnc1C(=O)/C=C/c1ccc(CNC(=O)c2ccc(Cl)cc2)cc1
inactive: [1] 10.2% | [2] 13.2% | [3] 73.5% | [4] 13.3% | [6] 10.1% | [7] 13.8% | [9] 67.9%
active: [8] -26.7%

CCN(CC)c1ccc2c(c1)Oc1nc(N)c(C#N)c(N)c1C2Sc1ccc(F)cc1 (stereo not given)
active: [1] -94.2% | [2] 2.27% | [3] -45.6% | [4] -86% | [6] -44.7% | [7] -91.4% | [8] -96.1% | [9] -16.9%

C=C(C=O)[C@@H]1CC[C@]2(COC(C)=O)CC[C@]3(C)C(CC[C@@H]4[C@@]5(C)CC[C@H](OC(C)=O)C(C)(C)[C@@H]5CC[C@]43C)[C@@H]12 (stereo not given in full)
active: [1] -53% | [2] 2.89% | [3] -64.7% | [4] -32.2% | [6] 6.02% | [7] 0.392% | [8] -50.2% | [9] -17.2%

CC1(C)CC[C@]2(CN)CC[C@]3(C)C(=CC[C@@H]4[C@@]5(C)CCCNC(C)(C)[C@@H]5CC[C@]43C)[C@H]2C1
active: [2] 3.16%
inactive: [1] 109% | [3] 102% | [4] 106% | [6] 98.6% | [7] 104% | [8] 99.7% | [9] 117%

O=C(Nc1cccc(Cl)c1)Nc1nc2ccc([N+](=O)[O-])cc2o1
active: [3] -4.16% | [5] -3.23% | [6] 7.72% | [9] 1.92%
inactive: [1] 26.8% | [2] 12.3% | [4] 25.8% | [7] 24.5% | [8] 11.4% | [10] 18.2%

COc1cccc(/C=C(/C)c2ccc3cccc(OC)c3[o+]2)c1O
inactive: [1] 107% | [2] 97.2% | [3] 105% | [4] 89.8% | [6] 95.3% | [7] 101% | [8] 103% | [9] 110%

COc1ccc(C(=O)c2c(N)c(C#N)cn2-c2ccccc2OC)cc1
inactive: [1] 52.4% | [2] 13.3% | [3] 42% | [4] 48.6% | [6] 44.1% | [8] 12.4% | [9] 66.9%
active: [7] 8.45%

Cn1ccnc1C(=O)/C=C/c1ccc(NC(=O)c2ccc(F)cc2)cc1
inactive: [2] 15% | [3] 87.8% | [4] 22.1% | [6] 21.8% | [7] 52.5% | [9] 84.2%
active: [1] 9.78% | [8] -3.29%

O=c1[nH]c(Sc2sc3ccc(Cl)cc3c2CBr)nc(=S)[nH]1
active: [5] 9.12%
inactive: [1] 33.9% | [2] 12% | [3] 27.4% | [4] 35.9% | [6] 48.9% | [7] 23% | [8] 32.1% | [9] 44.1% | [10] 27.6%

O=C(NNc1nc2cc(F)ccc2n2c(CN3CCCC3)ccc12)c1cnccn1
active: [7] 6.2% | [8] 1.5% | [9] 0.872%
inactive: [1] 17.2% | [2] 11.1% | [3] 37.4% | [4] 31.4% | [6] 22.1%

CS(=O)(=O)Nc1cc(-c2ccc3ncc(C#N)c(NCc4ccccc4F)c3c2)cnc1Cl
inactive: [1] 19% | [2] 13.2%
active: [3] -35.6% | [4] 5.59% | [6] 7.96% | [7] -21.7% | [8] -11.5% | [9] 2.07%

— PubChem BioAssay (NCI)
